Measured values from PubChem BioAssay (Tox21).
Where “and” joins values, the source holds several entries; their conditions need not be identical. Equal values may be shown once. Results filed as inconclusive are left out. Calls of active or inactive are those of the source. Unless noted, the call rests on the fitted dose curve; in most records, active means well fitted curve in the direction sought with a large enough effect in the repeat runs; inconclusive means weak or mixed curves; inactive means no such curve, though single readings can be large; an effect the other way counts as inactive or inconclusive.

Tests used:
[1] = qHTS assay to identify small molecule agonists of the hypoxia (HIF-1) signaling pathway - cell viability counter screen (AID 1224844; calls by dose curve; further: nearly all actives have a fitted effect of over 50% in size)
Summary of the method: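 HRE-bla ME-180; 0.5% dFBS; cpd 17 h, 37C, 5% CO2; CellTiter-Glo lum., 30 min RT, post-FRET read, same wells.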

[2] = qHTS assay to identify small molecule agonists of H2AX (AID 1224845; active means well fitted activation curve with a large enough effect in the signal ratio in the repeat runs, not every such curve was filed as active; the % refers to the signal ratio)
Summary of the method: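 Phospho-H2AX Ser139 measured by HTRF (ex 320 nm; em 665 and 620 nm) after 24 hr antibody incubation. Compounds, 15 concentrations, 0.76% DMSO, were applied to CHO-K1 cells for 3hr at 37C before lysis.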

[3] = qHTS assay to identify small molecule agonists of the hypoxia (HIF-1) signaling pathway (AID 1224846; active means well fitted activation curve with a large enough effect in the signal ratio in the repeat runs, not every such curve was filed as active; the % refers to the signal ratio)
Summary of the method: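 Reporter induction in HRE-bla ME-180 cells is taken as agonism: cells sit 5 hrs after plating, receive compounds or DMSO only, incubate 17 hrs at 37C under 5% CO2, and are loaded with CCF4-AM for beta-lactamase FRET measurement.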

[4] = qHTS assay to identify small molecule agonists of H2AX - cell viability counter screen (AID 1224847; calls by dose curve; further: top concentration of the series differs between compounds; nearly all actives have a fitted effect of over 30% in size)
Summary of the method: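 Quantitative HTS viability measurement: CHO-K1 wild-type cells in serum (10% FBS) medium, short 3 hr drug exposure at 37C with 0.76% DMSO, CellTiter-Glo luminescent detection.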

[5] = qHTS RealTime-Glo MT Cell Viability Assay in HepG2 cells - 24 hour (AID 1224867); further: nearly all actives have a fitted effect of over 50% in size
Summary of the method: (§1)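 Compound treatment began 5 h after plating HepG2 cells (600/well) with NanoLuc luciferase and prosubstrate. Plates stayed at 37 C for 40 h; luminescence was captured at six time points, 0 h through 40 h.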

[6] = qHTS RealTime-Glo MT Cell Viability Assay in HEK293 cells - 32 hour (AID 1224868); further: top concentration of the series differs between compounds; nearly all actives have a fitted effect of over 50% in size
Summary of the method: (§2)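 Quantitative high-throughput screen of the Tox21 10K library in HEK293: cells and RealTime-Glo reagents plated together, compound added at 5 h, luminescence monitored through 40 h at 37 C.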

[7] = A CellTox Green Cytotoxicity Assay to monitor cytotoxicity in HEK293 cells - 0 hour (AID 1224869); further: nearly all actives have a fitted effect of over 50% in size
Summary of the method: (§3)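 Tox21 screen in HEK293: membrane-impermeant cyanine dye fluoresces on binding dead-cell DNA; compound pinned 5 h post-seeding, plates held at 37 C, signal read repeatedly through 40 h.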

[8] = qHTS RealTime-Glo MT Cell Viability Assay in HepG2 cells - 40 hour (AID 1224870); further: nearly all actives have a fitted effect of over 50% in size
Summary of the method: (§4)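 Real-time viability: cells seeded at 600 per well together with NanoLuc and cell-permeant prosubstrate, compounds added after 5 h incubation. Luminescence tracked at 0, 8, 16, 24, 32 and 40 h of exposure.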

[9] = A CellTox Green Cytotoxicity Assay to monitor cytotoxicity in HEK293 cells - 40 hour (AID 1224871); further: nearly all actives have a fitted effect of over 45% in size
Summary of the method: as §3

[10] = qHTS RealTime-Glo MT Cell Viability Assay in HEK293 cells - 16 hour (AID 1224872)
Summary of the method: as §2

[11] = qHTS RealTime-Glo MT Cell Viability Assay in HepG2 cells - 8 hour (AID 1224873); further: nearly all actives have a fitted effect of over 55% in size
Summary of the method: as §4

[12] = qHTS RealTime-Glo MT Cell Viability Assay in HEK293 cells - 40 hour (AID 1224874); conditions: RealTime-Glo luminescence; max response: stronger effect = lower value; further: nearly all actives have a fitted effect of over 50% in size
Summary of the method: (§5)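 HEK293 + NanoLuc + prosubstrate, 600 cells/well; 5 h, 37 C/5% CO2; compound 23 nL in DMSO by pintool; 37 C; luminescence read at 0, 8, 16, 24, 32 and 40 h time points.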

[13] = A CellTox Green Cytotoxicity Assay to monitor cytotoxicity in HEK293 cells - 24 hour (AID 1224875); further: series mostly up to about 77 µM; nearly all actives have a fitted effect of over 45% in size
Summary of the method: as §3

[14] = A CellTox Green Cytotoxicity Assay to monitor cytotoxicity in HepG2 cells - 16 hour (AID 1224876); further: nearly all actives have a fitted effect of over 45% in size
Summary of the method: (§6)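 Measurements at 0, 8, 16, 24, 32 and 40 h of treatment captured CellTox Green fluorescence in HepG2 cells that had been co-plated with reagent and preincubated 5 h at 37 C/5% CO2.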

[15] = qHTS RealTime-Glo MT Cell Viability Assay in HepG2 cells - 32 hour (AID 1224877); further: nearly all actives have a fitted effect of over 55% in size
Summary of the method: as §1

[16] = A CellTox Green Cytotoxicity Assay to monitor cytotoxicity in HepG2 cells - 24 hour (AID 1224878); further: nearly all actives have a fitted effect of over 45% in size
Summary of the method: as §6

[17] = A CellTox Green Cytotoxicity Assay to monitor cytotoxicity in HepG2 cells - 40 hour (AID 1224879); further: nearly all actives have a fitted effect of over 40% in size
Summary of the method: as §6

[18] = qHTS RealTime-Glo MT Cell Viability Assay in HEK293 cells - 0 hour (AID 1224880)
Summary of the method: as §5

[19] = A CellTox Green Cytotoxicity Assay to monitor cytotoxicity in HEK293 cells - 32 hour (AID 1224881); further: nearly all actives have a fitted effect of over 40% in size
Summary of the method: as §3

[20] = qHTS assay to identify small molecule antagonists of the estrogen related receptor (ERR) signaling pathway from Tox21 library (AID 1224848); further: nearly all actives have a fitted effect of over 50% in size
Summary of the method: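 ERR cell line, 2,000 cells/well. 6 h settle, then compound (DMSO) added; 18 h at 37 C; ONE-Glo luminescence after 30 min RT.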
On the % scale 0 is the no-effect control and ±100 the full control effect.

CCNc1ccccc1
inactive: outcome [1] | outcome [2] | outcome [3] | outcome [4] | Potency [5] | Potency [6] | outcome [7] | outcome [8] | Potency [9] | Potency [10] | Potency [11] | max response [12] 0.38% and 24% | Potency [13] | outcome [14] | outcome [15] | Potency [16] | Potency [17] | outcome [18] | Potency [19]

O=C(O)c1cc2ccccc2cc1O
inactive: outcome [1] | outcome [2] | outcome [3] | outcome [4] | outcome [20] | Potency [6] | outcome [7] | outcome [8] | Potency [9] | Potency [10] | Potency [11] | max response [12] -2.62% and 6.1% | Potency [13] | outcome [14] | outcome [15] | Potency [16] | Potency [17] | outcome [18] | Potency [19]

CC(C)(C#N)c1cc(Cn2cncn2)cc(C(C)(C)C#N)c1
inactive: outcome [1] | outcome [2] | outcome [3] | outcome [4] | outcome [20] | outcome [7] | outcome [8] | Potency [9] | Potency [10] | Potency [11] | max response [12] 0.713% and 4.85% | Potency [13] | outcome [14] | outcome [15] | Potency [16] | Potency [17] | outcome [18] | Potency [19]

C=C(C)CNCC
inactive: outcome [1] | outcome [2] | outcome [3] | outcome [4] | outcome [20] | Potency [5] | Potency [6] | outcome [7] | outcome [8] | Potency [9] | Potency [10] | Potency [11] | max response [12] 0.995% and -23.9% | Potency [13] | outcome [14] | outcome [15] | Potency [16] | Potency [17] | outcome [18] | Potency [19]

O=C1CCCC1
inactive: outcome [1] | outcome [2] | outcome [3] | outcome [4] | outcome [20] | Potency [5] | Potency [6] | outcome [7] | outcome [8] | Potency [9] | Potency [10] | Potency [11] | max response [12] -0.988% and 5.09% | Potency [13] | outcome [14] | outcome [15] | Potency [16] | outcome [18] | Potency [19]

CCO[Si](CCCN)(OCC)OCC
inactive: outcome [1] | outcome [2] | outcome [3] | outcome [4] | outcome [20] | Potency [6] | outcome [8] | Potency [9] | Potency [10] | Potency [11] | max response [12] -7.12% and 0.455% | Potency [13] | outcome [14] | outcome [15] | Potency [16] | Potency [17] | outcome [18] | Potency [19]

CC(=O)OC1CC(C)OC(C)O1 (centres undefined)
inactive: outcome [1] | outcome [2] | outcome [3] | outcome [4] | outcome [20] | Potency [5] | Potency [6] | outcome [7] | outcome [8] | Potency [9] | Potency [10] | Potency [11] | max response [12] 5.08% and 9.58% | Potency [13] | outcome [14] | outcome [15] | Potency [16] | outcome [18] | Potency [19]

Cc1ccc(C(C)C)c(O)c1
inactive: outcome [1] | outcome [2] | outcome [3] | outcome [4] | outcome [20] | Potency [5] | outcome [7] | outcome [8] | Potency [9] | Potency [10] | Potency [11] | max response [12] -11.7% and 0.827% | Potency [13] | outcome [14] | outcome [15] | Potency [16] | Potency [17] | outcome [18] | Potency [19]

CCc1ccccc1CC
inactive: outcome [1] | outcome [2] | outcome [3] | outcome [4] | outcome [20] | Potency [5] | Potency [6] | outcome [8] | Potency [9] | activity change, negative = cytotoxicity [10] 1.28% [at 15.8 µM] | Potency [11] | max response [12] 10.8% and 1.1% | Potency [13] | outcome [14] | outcome [15] | Potency [16] | Potency [17] | outcome [18] | Potency [19]

Cc1ccc([N+](=O)[O-])cc1S(=O)(=O)O
inactive: outcome [1] | outcome [2] | outcome [3] | outcome [4] | outcome [20] | Potency [6] | outcome [8] | Potency [9] | Potency [10] | Potency [11] | max response [12] 6.39% and 7.52% | Potency [13] | outcome [14] | outcome [15] | Potency [16] | Potency [17] | outcome [18] | Potency [19]

CC(C)(C)c1cc(Cc2cc(C(C)(C)C)c(O)c(C(C)(C)C)c2)cc(C(C)(C)C)c1O
inactive: outcome [1] | outcome [2] | outcome [3] | outcome [4] | Potency [5] | Potency [6] | outcome [8] | Potency [9] | Potency [10] | Potency [11] | max response [12] 3.98% and -14.3% | Potency [13] | outcome [14] | outcome [15] | Potency [16] | outcome [18] | Potency [19]

CCO[Si](CCC#N)(OCC)OCC
inactive: outcome [1] | outcome [2] | outcome [3] | outcome [4] | Potency [5] | Potency [6] | outcome [7] | outcome [8] | Potency [9] | Potency [10] | Potency [11] | max response [12] 7.39% and 2.23% | Potency [13] | outcome [14] | outcome [15] | Potency [16] | Potency [17] | outcome [18] | Potency [19]

CC(C)CCCCCCCOC(=O)CCCCC(=O)OCCCCCCCC(C)C
inactive: outcome [1] | outcome [2] | outcome [3] | outcome [4] | Potency [5] | outcome [8] | Potency [9] | Potency [10] | Potency [11] | max response [12] -6.27% and 3.22% | Potency [13] | outcome [14] | outcome [15] | Potency [16] | Potency [17] | outcome [18] | Potency [19]

CC(=O)OCCOC(C)=O
inactive: outcome [1] | outcome [2] | outcome [3] | outcome [4] | Potency [5] | Potency [6] | outcome [8] | Potency [9] | Potency [10] | Potency [11] | max response [12] -0.882% and 2.01% | Potency [13] | outcome [14] | outcome [15] | Potency [16] | Potency [17] | outcome [18] | Potency [19]
